TWEAK-Fn14 inh = inhibitors of TWEAK-Fn14 interaction signaling; TWEAK-stimulated Fn14 reporter cells, luciferase luminescence, 8 h; inhibition, % at 10 µM; 360,000 compounds, 2% hits; AID 1159606; in the data active = inhibition above about 50%
EWS-Fli inh = blocks EWS/Fli oncoprotein-driven transcription; inhibition, % at 12.6 µM; AID 651661; A673 NR0B1-luciferase reporter, viability-normalised; 350,000 compounds, 0.67% hits;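 active = mean inhibition of at least 50% after viability correction, with every replicate also passing that limit; inconclusive = mean reaches 50% but only one of two replicates passes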;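 also: firefly luciferase signal divided by Alamar Blue viability fluorescence both relative to DMSO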
LGR2 antag = blocks bursicon-induced cAMP signaling via Drosophila LGR2 | HEK293 LGR2, CRE-luciferase, bursicon-stimulated, 4 h | inhibition, % at 9.99 µM | 380,000 compounds, 0.35% hits;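 active = drop in luminescence signal, shown as inhibition above about 50% in the replicate tests, limit read from the data, passing the limit was not always enough; inconclusive = probably only some replicates passing the limit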;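 also: agonist challenge used bursicon conditioned medium at about half maximal strength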
TROY signal inh = inhibitors of TROY-dependent NF-kB signaling; Q293 LMP1-TROYcd NF-kB luciferase reporter, 4 h; inhibition, % at 10 µM; 360,000 compounds, 0.98% hits; AID 1347056;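 active = compounds whose plate-normalised and pattern-corrected inhibition of the luciferase reporter signal at the single screening dose is 50% or more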
PAX8 reporter = PAX8 transcriptional activity inhibition; inhibition, % at 12.6 µM; RMG-I TPO-luciferase reporter, SteadyGlo, 24 h; AID 652154; 360,000 compounds, 1.2% hits;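 active = mean replicate inhibition at least 60% with every replicate also reaching 60%; inconclusive = only one of the two criteria is met; inactive = mean below 60% and not all replicates reaching 60%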;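 also: luciferase light reporting Pax8 driven TPO promoter activity; plate controls were median of neutral control wells for no effect and mitoxantrone controls for full effect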
Active calls of the source: *. Rows were chosen to be rich in hits. Some 2.8% of all compounds tested hit in one or more screens of this group.

How did COc1cccc(CNc2nc3cc(-c4cccc(Cl)c4)sc3c(=O)n2C)c1OC do in these assays?
TWEAK-Fn14 inh: 50*; EWS-Fli inh: 27; LGR2 antag: -9; TROY signal inh: 10; PAX8 reporter: 42

How did Cc1cc(C(=O)Nc2ccc3c(c2)C(=O)N(C)[C@@H]2CC[C@H](CC(=O)NCc4ccc(-c5ccccc5)cc4)O[C@@H]2CO3)no1 do in these assays?
EWS-Fli inh: inconclusive; LGR2 antag: 26; PAX8 reporter: 80*

Results for CCCC#Cc1ccc([C@@H]2[C@@H](CO)N(S(=O)(=O)c3cccc(F)c3)[C@H]2C#N)cc1 ?
EWS-Fli inh: 15; LGR2 antag: -7; PAX8 reporter: 51

What do the screens show for `COc1ccc(CNC(=S)Nc2ccc(Br)cc2)cc1`?
TWEAK-Fn14 inh: 64*; EWS-Fli inh: 0; LGR2 antag: 5; TROY signal inh: 21; PAX8 reporter: -25

What do the screens show for `COc1ccccc1C#Cc1ccc2c(c1)O[C@@H](CN(C)Cc1cncnc1)[C@H](C)CN([C@H](C)CO)S2(=O)=O`?
EWS-Fli inh: 18; LGR2 antag: 18; PAX8 reporter: 86*

Results for COc1cccc(NC(=O)CCCCCN2C(=O)[C@@H]3Cc4ccccc4CN3C2=O)c1 ?
TWEAK-Fn14 inh: -5; EWS-Fli inh: -4; LGR2 antag: -24; TROY signal inh: -15; PAX8 reporter: -9

Results for Cc1ccc(NC(=O)c2cccs2)cc1S(=O)(=O)Nc1cccc(Cl)c1 ?
TWEAK-Fn14 inh: 60*; EWS-Fli inh: 9; LGR2 antag: 28; TROY signal inh: 39; PAX8 reporter: 0

How did COc1ccccc1NC(=O)COC(=O)C1CC(=O)N(c2ccc3c(c2)OCCO3)C1 (configuration not stated) do in these assays?
TWEAK-Fn14 inh: 64*; EWS-Fli inh: 14; LGR2 antag: -8; TROY signal inh: 20; PAX8 reporter: 3

How did O=C(Cc1nnc(NC(=O)c2ccccc2)s1)N/N=C/c1cccc(O)c1 do in these assays?
TWEAK-Fn14 inh: -21; EWS-Fli inh: 0; LGR2 antag: 3; TROY signal inh: -30; PAX8 reporter: -23

What do the screens show for `O=[N+]([O-])c1ccc(-c2ccc(/C=N/Nc3nc(N4CCCC4)nc(N4CCCC4)n3)o2)cc1`?
TWEAK-Fn14 inh: -23; EWS-Fli inh: 40; LGR2 antag: -3; TROY signal inh: -2; PAX8 reporter: -2

Results for C[C@H](NC(=O)[C@H]1[C@H](CO)[C@H]2Cn3c(ccc(C4=CCCC4)c3=O)[C@H]2N1C)c1ccccc1 ?
EWS-Fli inh: 0; LGR2 antag: -1

What do the screens show for `Cc1ccc(NC(=S)NCCSc2ccc(Cl)cc2)cc1`?
TWEAK-Fn14 inh: -11; EWS-Fli inh: 12; LGR2 antag: -20; TROY signal inh: 10; PAX8 reporter: -7

Results for C[C@@H]1CN([C@@H](C)CO)C(=O)Cc2cc(NC(=O)c3ccncc3)ccc2O[C@H]1CN(C)S(C)(=O)=O ?
EWS-Fli inh: 5; LGR2 antag: 12; PAX8 reporter: -42

How did O=C1Nc2ccccc2C1=Nc1ccc(F)cc1 do in these assays?
TWEAK-Fn14 inh: 0; TROY signal inh: -6

How did Cc1cccc(C(=O)N[C@H](C(=O)Nc2nc3ccccc3[nH]2)C(C)C)c1 do in these assays?
TWEAK-Fn14 inh: 50; EWS-Fli inh: 56*; LGR2 antag: 34; TROY signal inh: 26; PAX8 reporter: 59

What do the screens show for `O=C1c2ccccc2C(=O)N1CCCCN(C(=O)c1ccc([N+](=O)[O-])cc1)c1ccc(Cl)cc1`?
TWEAK-Fn14 inh: 6; TROY signal inh: -6

What do the screens show for `C[C@H]1CN([C@@H](C)CO)C(=O)c2cccc(NC(=O)Nc3ccc(C(F)(F)F)cc3)c2O[C@H]1CN(C)S(=O)(=O)c1ccc(Cl)cc1`?
EWS-Fli inh: -4

Results for COc1ccc(-c2nn(-c3ccccc3)cc2/C=N/NC(=O)c2ccc(Br)o2)cc1 ?
TWEAK-Fn14 inh: 94*; TROY signal inh: 76*

Results for O=C(Nc1ccc(Cl)cc1)c1ccc2c(=O)n3c(nc2c1)CCCCC3 ?
TWEAK-Fn14 inh: 8; EWS-Fli inh: -62; LGR2 antag: -46; TROY signal inh: -3; PAX8 reporter: -39

How did Cc1noc(C)c1-c1ccc2ncnc(NCC3CCCCN3C)c2c1 (configuration not stated) do in these assays?
TWEAK-Fn14 inh: 6; EWS-Fli inh: 33; LGR2 antag: 3; TROY signal inh: 6; PAX8 reporter: -34

How did O=C(NCCCNC(=O)c1ccco1)c1ccc(Cl)cc1 do in these assays?
TWEAK-Fn14 inh: 70*; EWS-Fli inh: -38; LGR2 antag: 13; TROY signal inh: 61*; PAX8 reporter: -3

What do the screens show for `CCN(C(=O)c1ccc(C(C)(C)C)cc1)c1nnc(Cn2nnc3ccccc32)s1`?
TWEAK-Fn14 inh: 73*; TROY signal inh: 40

What do the screens show for `O=C(Nc1ccccc1)N1C[C@H]2[C@@H](c3ccccc31)[C@@H](CO)N2C(=O)c1cccnc1`?
EWS-Fli inh: -10; LGR2 antag: 5; PAX8 reporter: -76

What do the screens show for `O=C(Nc1nc(-c2ccccc2)cs1)C1COc2ccccc2O1` (configuration not stated)?
TWEAK-Fn14 inh: 8

What do the screens show for `Cc1ccc(S(=O)(=O)N2CC[C@@H]3[C@H](CO)N(C)c4ccc(-c5ccc(C#N)cc5)cc4[C@@H]32)cc1`?
EWS-Fli inh: 13; LGR2 antag: 7; PAX8 reporter: 80*

Results for C[C@@H]1CN([C@H](C)CO)C(=O)c2cc(NS(=O)(=O)c3cccs3)ccc2O[C@@H](C)CCCCO[C@H]1CN(C)Cc1ccc(C(=O)O)cc1 ?
EWS-Fli inh: 22; LGR2 antag: 3; PAX8 reporter: -36

Results for C(=N\Nc1nc2ccccc2[nH]1)/c1ccc2ncccc2c1 ?
TWEAK-Fn14 inh: 28; EWS-Fli inh: 40; LGR2 antag: -32; TROY signal inh: 17; PAX8 reporter: -32

How did C[C@@H]1CN([C@@H](C)CO)C(=O)c2cccc(NC(=O)c3ccncc3)c2O[C@@H]1CN(C)S(=O)(=O)c1cccs1 do in these assays?
EWS-Fli inh: 3; LGR2 antag: -18; PAX8 reporter: 98*

What do the screens show for `O=[N+]([O-])c1c(NCCCO)cc(Sc2ccc(Cl)cc2)c2nonc12`?
TWEAK-Fn14 inh: 48; LGR2 antag: 21; TROY signal inh: 79*; PAX8 reporter: -12

What do the screens show for `C[C@@H]1CN([C@@H](C)CO)S(=O)(=O)c2ccc(C#Cc3ccncc3)cc2O[C@H]1CN(C)C(=O)Nc1ccc2c(c1)OCO2`?
EWS-Fli inh: 71*; PAX8 reporter: 103*

Results for Cc1cccc(C(=O)O/N=C(\N)c2ccc(Cl)cc2)c1 ?
TWEAK-Fn14 inh: 8; EWS-Fli inh: -111; LGR2 antag: -17; TROY signal inh: -21; PAX8 reporter: -85

Results for Oc1c(C=Nc2cccnc2)sc2ccccc12 ?
TWEAK-Fn14 inh: -10; LGR2 antag: -41; TROY signal inh: -1
